Among the data in PubChem BioAssay AID1486 (The Scripps Research Institute Molecular Screening Center, 2009) are inhibition values, retold here.

Structures are written as SMILES. Hit rate of the full screen: of about 220,000 compounds, about 2,400 (1.1%) were called active. This excerpt belongs to a sample that is enriched for actives. Values without a mark were called inactive.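 The calls were made as follows: active = inhibition above a per-campaign cutoff, the mean inhibition of all tested compounds plus 3 SD (cut at about 27% in these data); inactive = the rest.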

For orientation: inhibition means the change of the read-out against control, counted positive when it falls.

The nature of the assay: growth loss in parental Ba/F3 cells – cell-based, murine pro-B, CellTiter-Glo luminescence, counter-screen for JAK2V617F inhibitor project (AID 1486).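 Also: 0% = DMSO wells and 100% = JAK Inhibitor I control wells.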 To be noted: Ba/F3 parental viability, CellTiter-Glo ATP luminescence; at 5.6 µM; active compounds read high. (In general: In ATP-based viability assays light output follows the ATP content of the culture.)
Take `CC1=CC(=Cc2sc3ccccc3[n+]2C)C=C(C)O1`: the inhibition is 106% (active).

For `O=C1CC(=O)N(Cc2ccccc2)C(=O)N1CCCCCCN1C(=O)CC(=O)N(Cc2ccccc2)C1=O`, the inhibition is -0.44%.

Consider `O=c1[nH]c(=O)n(CCc2ccc(F)cc2)c(O)c1/C=N/N1CCCCC1`, for which the inhibition was -4.39%.

Regarding `CCOc1cccc(=NC2CCCCC2)c2c(C)[nH]c(C)c12`, the inhibition is 50.8% (active).

In the case of `CC1(C)Cc2c(C#N)c(N3CCNCC3)nc(-c3ccco3)c2CS1`, the inhibition is 1.77%.

For `CC1=C(C(=O)Nc2ccccc2)S(=O)(=O)CCO1`, the inhibition is 0.55%.

On to `CCC(C)n1c(O)c(/C=N/Nc2nc3c(c(=O)n(C)c(=O)n3C)n2C)c(=O)[nH]c1=S` (stereo not given), for which the inhibition was -0.78%.

As to `CCOc1ccc(-c2cc(C)[n+](CCN(CC)CC)c(-c3ccc(OCC)cc3)c2)cc1`, the inhibition was 81.7% (active).

For the compound `CNC(=O)O/N=C(\N)Cc1csc2ccc(Cl)cc12`, the inhibition is 3.22%.

As to `CCOP(=O)(OCC)C(NC(=O)NC)C(N)=O` (stereo not given), the inhibition is 4.51%.

Take `Cc1ccc(CN2CCCC(C(=O)c3ccc4c(c3)OCO4)C2)cc1C` (stereo not given): the inhibition is 2.33%.

For `O=c1c2ccccc2nc(/C=C/c2ccco2)n1-c1ccccc1O`, the inhibition is -6.32%.

As to `COc1cc(OC)cc(C2(C#N)CCN(C)CC2)c1`, the inhibition was -2.96%.

Consider `COc1ccc(-n2c(O)c(C(C)=Nc3ccc4c(c3)CCC4)c(=O)[nH]c2=O)cc1`, for which the inhibition was 2.36%.

For the compound `CC/C(=N\NC(=O)c1ccccc1O)c1c(O)n(Cc2ccccc2)c(=O)[nH]c1=O`, the inhibition was -2.72%.

Consider `COCc1cc(OC(=O)N(C)C)nc(-c2ccc(C)c(Cl)c2)n1`, for which the inhibition was 3.28%.

Turning to `CC(C)c1ccc(-n2c(O)c(/C=N/N3CCOCC3)c(=O)[nH]c2=S)cc1`, the inhibition is 2.53%.

In the case of `CN(C)CC1Oc2ccccc2OC1(O)c1ccccc1` (stereo not given), the inhibition is 8.72%.

Turning to `CCCCCCCCCCCCn1ccc(=N)cc1`, the inhibition is 102% (active).

As to `COc1ccc(-n2c(-c3ccccc3)nc3ccccc3c2=O)cc1`, the inhibition is 1.83%.
